Assay results as given in PubChem BioAssay (NCATS).
Inconclusive results are not listed. Entries that show only a call come without a potency. Active and inactive are the calls of the source. The call rests on the fitted dose curve; in most records, active means well fitted cell-killing curve with a large enough effect; inconclusive means small, poorly fitted or top-dose-only effect, or effect the other way; inactive means flat fitted curve, though single readings scatter.
Potency means the concentration at half of the fitted maximal effect.

The compounds below were run on Tov-21-G (assay: Primary qHTS to identify gynecologic anti-cancer compounds using libraries of approved drugs and bioactive compounds (AID 1345084; further: nearly all actives have a fitted effect of over 55% in size)). Settings: Gynecologic cancer cell panel viability, ATPlite luminescence, 48 h; series mostly up to 57.5 µM.
How it was run: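 Measured: luminescence after ATPlite addition (15 min, RT). Exposure: 48 h, 37 C, 5% CO2.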
With `CCCCc1c(-c2ccc(OC)cc2)[nH]c2nccnc12` the Potency was “inactive”. `O=C(c1ccc(F)cc1)N1CCCC(c2nc(-c3ccc(F)cc3)no2)C1` (centres undefined) was tested, and the Potency was “inactive”. In the case of `CC(=O)OC(C)(C)/C=C/C(=O)[C@](C)(O)[C@H]1C(O)C[C@@]2(C)[C@@H]3CC=C4[C@@H](C=C(O[C@@H]5O[C@H](CO)[C@@H](O)[C@H](O)[C@H]5O)C(=O)C4(C)C)[C@]3(C)C(=O)C[C@]12C` (some centres undefined), the Potency is reported as “inactive”. With `CC(C)c1cc2c(N3CCN(C4=NCC(C)(C)S4)CC3)ncnc2s1` the Potency was “inactive”. `COC1CCN(c2cccc(-c3cc(NC(C)=O)nc(-n4nc(C)cc4C)n3)n2)CC1` was tested, and the Potency was “inactive”. In the case of `O=C(NCCCCCCCCNC(=O)C(Cl)Cl)C(Cl)Cl`, the Potency is reported as “inactive”. In the case of `O=C(N[C@H]1CCC[C@H](CO)C1)C1CCN(c2nc3cc(Cl)c(-c4ccc(Cl)cc4)cc3o2)CC1`, the Potency is reported as “inactive”. In the case of `CCN1C(C)(C)CC(Oc2ccc(C(=O)Nc3ccc(NC(=O)Nc4cc(C(C)(C)C)on4)cc3)nc2)CC1(C)C`, the Potency is reported as “inactive”. For `Cc1cc(C(=O)Nc2cc(Nc3ccc4c(/C=C/c5ccccn5)n[nH]c4c3)ccc2F)n(C)n1`, the Potency was “inactive”. With `CC(=O)NCc1cccc(OC[C@@H](O)CNCCc2ccc(NS(=O)(=O)c3ccccc3)cc2)c1` the Potency was “inactive”. `CCC(=C(c1ccc(OCCN2CCCC2)cc1)c1ccc(OCCN2CCCC2)cc1)c1ccccc1` was tested, and the Potency was “inactive”. In the case of `CCCn1ncc(CN2CCCC(C(=O)c3cccc(OC(C)C)c3)C2)c1C` (centres undefined), the Potency is reported as “inactive”. With `O=C(NS(=O)(=O)c1ccc(Br)s1)c1ccc(Cl)cc1Cl` the Potency was “inactive”. In the case of `N#Cc1cnc2c(Cl)cc(NCc3cn(CCN4CCCCCC4)nn3)cc2c1Nc1ccc(F)c(Cl)c1`, the Potency is reported as “inactive”. `NC(N)=N/N=C/c1ccccc1Cl` was tested, and the Potency was “inactive”. With `O=S(=O)(Cc1ccccc1)Nc1ccc(-c2ccc3c(cnn3-c3ccc(F)cc3)c2)c(C(F)(F)F)c1` the Potency was “inactive”. In the case of `COc1ccc(NC(=O)c2ccc(-c3ccc(C(=N)N)cc3C)cc2)cc1N1CCN(C)CC1`, the Potency is reported as “inactive”. In the case of `CCc1cccc(CC)c1-n1c(C=C(C)C)c(C(=O)N2CCNCC2)cc(-c2nc(-c3ccc(C(F)(F)F)cc3)cs2)c1=O`, the Potency is reported as “inactive”. In the case of `COc1ccc2c(c1)C(C(=O)N(Cc1ccc(N(C)C)cc1)c1ccc(C(C)C)cc1)CCC2` (centres undefined), the Potency is reported as “inactive”. With `Cc1cnc(-c2ccccc2C(C)C)nc1NCc1ccc(-n2ccnn2)cc1` the Potency was “inactive”. For `CC(C)(C)Sc1c(CC(C)(C)C(=O)O)n(Cc2ccc(Cl)cc2)c2ccc(OCc3ccc4ccccc4n3)cc12`, the Potency was “inactive”. For `COC1CC(O[C@H]2CC[C@]3(C)C4CC[C@@]5(C)C(=O)[C@]4(CC[C@@H]3C2)CC[C@@H]5C2=CC(=O)OC2)OC(C)C1OC1OC(COC2OC(CO)C(O)C(O)C2O)C(O)C(O)C1O` (some centres undefined), the Potency was 2.24 µM (active). In the case of `CC(=O)CC(=O)Nc1ccc(Cl)c(C(F)(F)F)c1`, the Potency is reported as “inactive”. With `Fc1ccc(-c2cncc(CN3CCN(c4cccc5c4OCCO5)CC3)c2)cc1` the Potency was “inactive”. With `COc1cc(O)cc(/C=C/c2cccc(O)c2)c1` the Potency was “inactive”. For `CNCCC(c1cccs1)c1ccc(O)c2ccccc12` (centres undefined), the Potency was “inactive”. With `CC1OC(=O)C[C@@H]2C(C(=O)O)=CO[C@@H](O[C@H]3O[C@H](CO)[C@@H](O)[C@H](O)[C@H]3O)[C@H]12` (some centres undefined) the Potency was “inactive”. `CCOc1cccc(NC(=O)c2ccc(N3CCCC3)c(C(F)(F)F)c2)c1` was tested, and the Potency was “inactive”. For `CCn1c2ccccc2c2cc(Nc3ccnc(NCCCN4CCOCC4)n3)ccc21`, the Potency was “inactive”. In the case of `CN(C)CCn1cc(-c2ccc(F)cc2)c(-n2cccc2)n1`, the Potency is reported as “inactive”. For `COc1cc(-c2cn(C3CCc4c(F)cccc4N(CC(F)(F)F)C3=O)nn2)ccc1-n1cnc(C)c1` (centres undefined), the Potency was “inactive”. With `CN1CC2CN(c3ccc4oc5ccccc5c(=O)c4c3)CC2C1` (centres undefined) the Potency was “inactive”. With `COCC(c1ccc(C(F)(F)F)cc1)N1CCN(C2(C)CCN(C(=O)c3c(C)ncnc3C)CC2)CC1C` (centres undefined) the Potency was “inactive”. With `C/C=C/C=C/C=C/C(=O)O[C@@H]1C=C2COC(=O)[C@]2(O)[C@@]2(C)CCCC(C)(C)[C@H]12` the Potency was “inactive”. `C/C(=C\CCC(C)C1=CCC2(C)OC3=C(CC12)C(=O)C(O)CC3)CO` (centres undefined) was tested, and the Potency was “inactive”. For `Cc1ccc(S(=O)(=O)NCc2ccc(C(=O)NCCN(Cc3ccccc3)C(C)C)cc2)cc1`, the Potency was “inactive”. With `CC(C)c1noc(C2CCN(c3ncnc(Nc4ccc(S(C)(=O)=O)cc4F)c3[N+](=O)[O-])CC2)n1` the Potency was “inactive”. In the case of `CC(=O)N1CCN(CCOc2ccc(C3CCN(C4=Nn5c(nnc5C(F)(F)F)CC4)CC3)cc2)CC1`, the Potency is reported as “inactive”. `C=C1CCC2C(C)(C)CCCC2(C)C1CC/C(C)=C\CO` (centres undefined) was tested, and the Potency was “inactive”.
